Screening data from PubChem.
SARS PLpro yeast: SARS-CoV PLP inhibition in yeast; S. cerevisiae expressing SARS-CoV PLpro, growth rescue; Potency, µM (series often up to 32.9 µM), for inactives: at the top dose activity, positive = growth rescue, most hits filed as activators; actives 0.19% (n = 330,000); AID 485353; calls by dose curve; further: potency means the concentration at half of the fitted maximal effect; 0% is about no effect; nearly all actives have a fitted effect of over 55% in size
Pf growth 96h: P. falciparum growth inhibition at 96 hours. P. falciparum luciferase reporter growth, 96 h. Potency, µM (top dose mostly 28.7 µM), for the others: at the highest dose activity change, negative = inhibition, hits mostly inhibitors. actives 6.9% (n = 320,000). AID 504834; further: potency means the concentration at half of the fitted maximal effect; on the % scale 0 is the no-effect control and ±100 the full control effect
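96 h incubation, 37 C, 5% CO2, of luciferase-reporter P. falciparum-infected RBCs (2% hematocrit, 0.05% parasitemia final) with test compounds; endpoint luminescence.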
Pf growth 48h: inhibits P. falciparum growth in the first generation, 48 h; AID 504832; actives 5.9% (n = 310,000); Potency, µM (doses to about 28.7 µM), inactives show at the highest dose activity change, negative = inhibition, most hits filed as inhibitors; P. falciparum luciferase growth in erythrocytes, 48 h; further: potency means the concentration at half of the fitted maximal effect; on the % scale 0 is the no-effect control and ±100 the full control effect
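Firefly luciferase activity from engineered P. falciparum reports growth; inhibitors lower the luminescent signal. Cultures contained 2% hematocrit erythrocytes at 0.1% final parasitemia.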
Shiga inhibitor: blocks Shiga toxin action in Vero cells. Vero cells, Shiga toxin protein synthesis inhibition reporter. inhibition, % at 38.7 µM. actives 9.2% (n = 290,000); in the data active means inhibition mostly above about 28%, no sharp cut-off; inactive means mostly below about 43%; further: 0% is about no effect
NS1 function inh: influenza NS1 inhibition. Potency, µM (highest dose often 46.1 µM), inactives show at the highest dose activity, positive = more growth. actives 0.4% (n = 270,000); calls by dose curve; further: potency means the concentration at half of the fitted maximal effect; actives are rising curves; nearly all actives have a fitted effect of over 50% in size
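A cell-based growth assay was used: compounds that relieve NS1-induced slow growth of budding yeast raise OD600. Assay medium was yeast nitrogen base with ammonium sulphate and -URA supplement, pH 6.0, with 2% galactose.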
CHX counter: counter-screen for Shiga toxin inhibitors: cycloheximide protein synthesis inhibition | cell reporter, cycloheximide protein synthesis inhibition counterscreen | AID 2314 | actives 12% (n = 300,000) | max response, %; in the data active means max response mostly above about 13%, no sharp cut-off; inactive means mostly below about 14%; further: read at 38.3 µM for the half of the compounds with a filed dose; 0% is about no effect
* = called active by the depositor; i = inactive; ? = inconclusive; nt = no result shown; ! = not active in a repeat. The list is not random: actives were taken first. Their share in the collection is about 21%. Unless noted, the call rests on the fitted dose curve; in most records, active means well fitted inhibition curve with a large enough effect; inconclusive means small, poorly fitted or top-dose-only effect, or another doubt; inactive means no such curve, though single readings can be large or run the other way.

SMILES	SARS PLpro yeast	Pf growth 96h	Pf growth 48h	Shiga inhibitor	NS1 function inh	CHX counter
COc1ccc(C2NN=C(c3c[nH]c4ccccc34)C2O)cc1 (stereo not drawn)	-1.1%	?	?	38.3*	12.5%	36.1*
COC(=O)c1cc(OC)c(OC)cc1NC(=O)CSc1ccccc1	-1.9%	?	?	9.9	-21.7%	-3.8
Cc1cccc(N2CCc3c2nc2ccccc2c3N)c1	2.0%	10.4µM*	?	26.9*!	-22.5%	16.7*!
N#CCCCCN1c2cccc3cccc(c23)S1(=O)=O	4.7%	nt	3.3%	-12.4	-10.8%	1.1
CCOC(=O)c1c(NC(C)=O)sc2c1CCN(Cc1ccccc1)C2	-2.0%	?	43.2%	1.6	-5.2%	-3.8
Nc1nc(Nc2ccccc2)nc(N2CCCC2)c1[N+](=O)[O-]	-1.0%	-3.7%	-17.9%	58.5*	-35.3%	38.7*
CCc1ccc2oc(C(=O)Nc3cccnc3)c(C)c2c1	-12.3%	167.8%	174.1%	65.6*	-17.5%	58.4*
O=C(O)Cc1sc(Nc2ccccc2)nc1-c1cccs1	-1.8%	112.7%	59.5%	64.8*	-36.2%	25.8*
Cc1c(C(=O)N2CCN(S(C)(=O)=O)CC2)oc2ccccc12	-0.5%	?	13.5%	17.3	8.5%	9.2*
O=C(COc1ncnc2cc(Cl)ccc12)c1ccccc1	1.3%	48.8%	21.2%	97.9*	-39.6%	44.6*
CC(C)C12CN3CC(C(C)C)(CN(C1)C3c1ccc([N+](=O)[O-])o1)C2=O (stereo not drawn)	-3.9%	27.8%	2.08µM*	3.9	3.1%	-1.8
N/C(Cc1ccc(Cl)cc1Cl)=N\OC(=O)c1ccc(Br)o1	-30.0%	-30.3%	-0.3%	2.9	-177.6%	11.0
CC1CN(C(=O)/C=C/c2ccccc2Cl)CC(C)O1 (stereo not drawn)	-4.3%	-29.3%	32.7%	10.6	-4.4%	-1.3
O=C(NCCc1csc(-c2ccccc2)n1)c1cccs1	-7.6%	1.4%	-17.8%	-15.0	-23.4%	13.1*
CSCC[C@H](NC(=O)C(C)Oc1ccc(Cl)cc1)c1nc2ccccc2[nH]1 (stereo partly drawn)	-22.2%	6.57µM*	?	19.8	-1.0%	-3.0
Cc1ccc2c(Cl)cc(Cl)c(OCC(=O)Nc3ccc(C)c(S(=O)(=O)N(C)C)c3)c2n1	2.7%	-29.4%	-14.2%	-12.1	-3.2%	-0.6
COc1ccc(NC(=O)CSc2nnc3c4c(nc(-c5ccccc5)n23)CC(C)(C)OC4)cc1	28.5%	?	-103.7%	-3.3	10.8%	-2.4
O=C(OCc1nnc(-c2ccccc2)o1)c1ccc(Cl)cc1	-1.5%	-12.5%	12.8%	-1.4	-51.0%	-0.7
Cc1cccc(C)c1NC(=O)CCS(=O)(=O)c1ccc(Br)cc1	0.0%	31.1%	-8.0%	-5.3	5.0%	-3.0
CC(C)(C)c1cc(C=C(C#N)C#N)cc(C(C)(C)C)c1O	nt	1.47µM*	2.62µM*	nt	-45.3%	nt
CC(=O)Nc1ccc(S(=O)(=O)N2CCN(c3nc4ccccc4n3CC(C)C)CC2)cc1	3.3%	-19.6%	?	-13.3	-14.6%	-1.0
COc1ccc(-c2ccc(F)cc2)cc1C1C2C=CCC(C)C2C(=O)N1Cc1ccccc1 (stereo not drawn)	nt	nt	nt	-1.8	nt	0.1
O=c1oc2cc(Br)ccc2n1CSC1=NCCS1	-2.9%	-12.5%	?	100.1*	-38.8%	33.9*
COc1cccc(/C=C/C(=O)Nc2cc(S(=O)(=O)N3CCOCC3)ccc2OC)c1	2.4%	30.8%	-13.7%	nt	nt	nt
COc1ccc(OCC(=O)NNc2c3ccccc3nc3ccccc23)cc1	-9.3%	2.08µM*	7.38µM*	-4.8	4.0%	6.7
SMILES	SARS PLpro yeast	Pf growth 96h	Pf growth 48h	Shiga inhibitor	NS1 function inh	CHX counter
CCN(CC)S(=O)(=O)c1ccc2oc(C(=O)NC3CCCc4ccccc43)c(C)c2c1 (stereo not drawn)	-7.8%	nt	5.22µM*	31.4	?	6.0
Clc1ccccc1-c1nnc2sc(-c3ccc4c(c3)OCO4)nn12	-1.7%	-19.2%	11.7µM*	40.1*	?	19.2*
NC(=O)c1ccc(NC(=O)Cc2csc(-c3ccccc3)n2)cc1	0.5%	11.2%	-2.3%	-2.9	8.2%	-2.6
COc1ccc(Cn2c(CCC(=O)Nc3ccccc3)nc3cccnc32)cc1	1.4%	?	-13.8%	-18.5	3.1%	-2.7
Cc1ccc(-c2noc(-c3cc4ccccc4oc3=O)n2)cc1	2.0%	139.9%	4.7%	41.5	-6.3%	24.7*
CC(=O)c1ccc(-n2ccnc2)cc1	-1.0%	?	13.8%	16.7	2.4%	8.5
Cc1cccc(NC(=S)N(CCN2CCOCC2)Cc2cc3cc4c(cc3[nH]c2=O)OCCO4)c1	-0.5%	i	?	-8.3	-2.5%	-0.3
